Screens deposited in PubChem BioAssay by Broad Institute.
An excerpt weighted towards active compounds, which were near 2.4% of everything screened.
Wnt act: Wnt/beta-catenin pathway activators, primary screen, cell-based, plate reader, single point; activation, % at 9.35 µM; Wnt/beta-catenin reporter cell assay, activator; 300,000 tested, 1.2% active; AID 743398, 2014; in the data active = activation above about 30%, passing the limit was not always enough; inconclusive = no clear call, values can overlap the other calls
DYRK1A inh: rat Dyrk1A kinase inhibitors, primary screen, biochemical, single point, plate reader; Dual specificity tyrosine-phosphorylation-regulated kinase 1A (Rattus norvegicus), Q63470; ADP-Glo luminescence, NFATc1 peptide; inhibition, % at 12.5 µM; 310,000 tested, 0.43% active
MITF TRPM1 HTS: activators of MITF-driven TRPM1 promoter reporter, primary screen, cell-based, SK-MEL-5, luciferase, single point. activation, % at 12.5 µM. SK-MEL-5 TRPM1-promoter luciferase, 24 h; % of positive control, neutral wells = 0. 300,000 tested, 0.75% active. AID 588334, 2011;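 active = mean activation of at least 80% with every replicate also reaching 80%; inconclusive = mean reaches 80% but some replicate falls short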
GSIS activator: GLuc luminescence reporter in INS-1E cells, primary screen for activators of glucose-dependent secretion of insulin. 370,000 tested, 0.61% active. activation, % at 16.6 µM. INS-1E GLuc reporter insulin secretion, 2-3 h. AID 743287, 2014;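 active = lowest replicate activation of at least 40%, so every replicate reaches that level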
miR122 inh: miR-122 Renilla sensor signal increase in Huh7, primary screen, miR-122 inhibitor project, cell-based, single point, plate reader. Huh7 miR-122 Renilla luciferase sensor, 48 h; neutral wells = 0, positive control = 100. activation (reporter increase), % at 12.5 µM. 340,000 tested, 0.3% active;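 active = mean replicate activation score at least 90 and every replicate individually at or above 90; inconclusive = only one of the two criteria met; inactive = neither criterion met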;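 note: higher luciferase means less miR-122 activity so hits act as miR-122 inhibitors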
NSD2 inh: NSD2 histone methyltransferase inhibitors, primary screen, biochemical, AlphaScreen, single concentration, set 2; NSD2 peptide methylation, 120 min; AID 743445, 2014; Histone-lysine N-methyltransferase NSD2 (Homo sapiens), O96028; 310,000 tested, 0.54% active; inhibition, % at 12.5 µM
Hits are given with their value; 0 = inactive; ? = inconclusive; - = no result shown; + = active, no number; [ ] = another dose, or the depositor's remark. Cut-off read from the data, not from the text of the source, unless noted: active = inhibition above about 50%; inactive = the rest.

SMILES | Wnt act | DYRK1A inh | MITF TRPM1 HTS | GSIS activator | miR122 inh | NSD2 inh
COc1ccc(NC(=O)N(C)C[C@@H]2OCCCC[C@@H](C)Oc3ccc(NS(C)(=O)=O)cc3C(=O)N([C@H](C)CO)C[C@H]2C)cc1 | - | - | - | 0 | 0 | -
O=C(C[C@H]1CC[C@H](NC(=O)c2ccncc2)[C@@H](CO)O1)Nc1ccccc1 | - | - | - | 0 | - | -
COc1cc2ccccc2cc1C(=O)Nc1ccc(C)cn1 | 35.0 | 0 | 0 | 0 | - | 0
COc1ccc(N=Nc2ccc(N)nc2N)cc1 | 40.7 | 0 | 0 | 0 | 0 | 0
C[C@@H]1CN([C@H](C)CO)C(=O)Cc2cc(NC(=O)c3ccncc3)ccc2O[C@H]1CN(C)Cc1ccc(C(=O)O)cc1 | - | - | - | 0 | 0 | -
O=C(NNC1CCN(Cc2ccccc2)CC1)c1ccccc1 | 0 | - | 0 | 44 | 0 | 0
COc1ccc(N2C(=O)c3ccccc3NC2c2ccc(OC)c(COc3ccccn3)c2)cc1 (centres undefined) | 0 | 0 | 0 | 0 | - | 0
CCOC(=O)CSc1nsc(SCC(=O)OCC)c1C#N | 0 | 0 | 0 | - | 0 | 0
CC=Cc1ccc2n(c1=O)C[C@H]1[C@H](CO)[C@@H](C(=O)N3CCc4ccccc4C3)[C@@H]2N1CC (mixture of isomers) | - | - | - | 0 | - | -
COc1cc2sc3ccc(C#Cc4ccccn4)cc3c(=O)c2cc1OC | 0 | 0 | 0 | 0 | 0 | -
O=[N+]([O-])c1ccc(N/N=C\c2cccn2-c2ccccc2)nc1 | - | 0 | 0 | 0 | 0 | 0
CCOC(=O)C1CCN(CCC(=O)Nc2ccc(C)c(C)c2)CC1 | 45.8 | - | 0 | 0 | 0 | 0
C[C@@H]1CN([C@H](C)CO)C(=O)c2cc(-c3ccc(C#N)cc3)cnc2O[C@@H]1CN(C)Cc1cccnc1 | - | - | - | 0 | 0 | -
O=C(Nc1ccc(F)cc1)N1CCCCN2[C@H](CO)[C@@H](c3ccc(C#Cc4ccccc4)cc3)[C@H]2C1 | - | - | - | 0 | 0 | -
Nc1c(C=C2C=CC(=O)C=C2)c(=O)nc2sc(CC(=O)N3CCCCC3)nn12 | 0 | - | 0 | 0 | - | 0
CCCc1ccc(-c2cc(C(=O)NCCc3ccc(S(N)(=O)=O)cc3)c3ccccc3n2)cc1 | - | - | 105.7 | 0 | 0 | 0
CCCOc1ccc(N)cc1N | - | 0 | 0 | - | 0 | 67.9
Cc1noc(N)c1C(=O)Nc1ccc(C(C)(C)C)cc1 | 51 | 0 | 86 | - | 0 | 0
Cc1cc(C)c2c(N)c(C(=O)NCC3CCCCC3)sc2n1 | 0 | 0 | 88 | - | 0 | 0
NC(=O)C1CC(=O)N(c2ccc(OCc3ccc(Cl)cc3Cl)cc2)C1 (centres undefined) | 0 | 0 | 0 | 0 | 0 | -
CCn1cc(C(=O)NC(=S)Nc2sc3c(c2C(=O)OC)CCCCCC3)cn1 | 0 | - | 0 | 74 | 0 | 0
COc1ccc(/C(O)=C2/C(=O)C(=O)N(c3ccccn3)C2c2ccc(F)cc2)cc1 (centres undefined) | 0 | 0 | 84 | - | - | 0
O=c1[nH]c(/C=C/c2ccc(OC(F)F)cc2)nc2c1cnn2-c1ccccc1 | 0 | 0 | 0 | 85.1 | - | 0
O=C(Nc1ccccc1)c1cc([N+](=O)[O-])ccc1NC1CCCCC1 | 0 | 0 | 0 | 0 | 123 | 0
Cc1ccc(S(=O)(=O)NC23CC4CC(CC(C4)C2)C3)cc1 | 0 | 0 | 0 | 0 | 106.4 | 0
SMILES | Wnt act | DYRK1A inh | MITF TRPM1 HTS | GSIS activator | miR122 inh | NSD2 inh
O=C(/C=C/c1ccc(O)cc1)c1ccc(NC2=C(N3CCCCC3)C(=O)c3ccccc3C2=O)cc1 | 0 | 0 | 0 | 0 | 0 | 0
Cc1cc(Br)ccc1OCC(=O)N1CCCCCC1 | - | 0 | 0 | - | 0 | 0
CS(=O)(=O)N1N=C(c2cccs2)CC1c1ccccc1 (centres undefined) | 0 | 0 | 0 | 0 | 0 | 0
C[C@@H]1CN([C@H](C)CO)C(=O)c2cccc(NC(=O)Nc3ccc(C(F)(F)F)cc3)c2O[C@@H]1CN(C)Cc1ccc(C(=O)Nc2ccccc2N)cc1 | - | - | - | 0 | - | -
CCOC(=O)c1c(C)oc2c1c(C=NCC1CCCO1)c(O)c1ccccc12 (centres undefined) | 0 | 0 | 0 | - | 0 | 99
O=C1C(NS(=O)(=O)c2ccccc2)=C(N2CCN(c3ccc(F)cc3)CC2)C(=O)c2ccccc21 | 0 | 0 | 0 | 0 | 0 | 0
CCN(Cc1ccncc1)C(=O)c1cccc(S(=O)(=O)N(C)c2ccccc2)c1 | - | - | - | - | - | 0
Cn1c(=O)c2cc(S(=O)(=O)N3CCN(c4ccc(F)cc4)CC3)ccc2n(C)c1=O | - | - | - | - | - | 0
C[C@@H]1CN([C@H](C)CO)C(=O)c2cccc(NC(=O)NC3CCCCC3)c2O[C@H]1CN(C)Cc1ccc(Cl)c(Cl)c1 | - | - | - | 0 | 118[16.7 µM] | -
CCCc1cc(C(N)=O)c(NC(=O)c2ccco2)s1 | 40.7 | 0 | - | - | 0 | 0
N#C/C(=C\c1c(N2CCCCCC2)nc2ccccn2c1=O)C(N)=O | 0 | 0 | 0 | 40.4 | - | 0
O=C(COC(=O)c1ccccc1NC(=O)c1ccccc1)c1ccc([N+](=O)[O-])cc1 | - | 0 | 0 | - | 0 | 0
COc1ccc(-c2nnn(Cc3ccccc3F)n2)cc1 | - | 0 | 108 | 0 | 0 | 0
CNc1nc(Nc2ccc(C(=O)OC)cc2)c2sccc2n1 | - | - | - | - | 0 | 0
C[C@@H]1CN([C@@H](C)CO)C(=O)c2cc(NC(=O)NC3CCCCC3)ccc2O[C@@H](C)CCCCO[C@H]1CN(C)S(=O)(=O)c1cccs1 | - | - | - | 0 | 0 | -
COc1cc(CN(C)C(=O)C(=O)c2c[nH]c3ccccc23)ccc1O | 0 | 0 | 0 | 0 | 146 | 0
COc1ccccc1C(=O)Nc1c2c(nn1-c1cccc(C)c1C)CS(=O)(=O)C2 | 0 | 0 | 0 | 58.5 | 0 | 0
Cc1nccn1C(c1ccccc1)c1ccccc1 | 35.2 | - | 0 | 0 | 0 | 0
C[C@@H]1CN([C@@H](C)CO)C(=O)c2cc(NS(=O)(=O)c3ccccc3)ccc2O[C@@H](C)CCCCO[C@@H]1CN(C)C(=O)CCCN(C)C | - | - | - | 0 | 0 | -
CCNc1nc(NCC)nc(OCC(=O)O)n1 | 0 | 0 | 0 | 0 | 0 | 0
COc1ccc(C2Nc3ccccc3C(=O)N2c2ccc(C)cc2)cc1Cn1nnc2ccccc21 (centres undefined) | 0 | 0 | 98 | 0 | - | 0
O=C(O)CCN1C(=O)NC2(CCCC2)C1=O | 0 | 0 | 0 | - | 0 | 0
O=C(/C=C\c1ccccc1)Nc1nccs1 | 39.4 | 0 | 0 | 0 | 0 | 0
C[C@H](CO)N1C[C@H](C)[C@H](CN(C)Cc2cncnc2)Oc2cc(C#CC3CC3)ccc2S1(=O)=O | - | - | - | 0 | 0 | -
O=C(c1cc2ccccc2o1)N(Cc1nnc(-c2ccccc2Cl)o1)C1CC1 | 0 | 0 | 0 | 0 | 0 | 0
CC(C)Sc1nc2c(cnn2-c2ccccc2)c(=O)[nH]1 | 0 | 0 | 0 | 0 | 0 | -
